According to PubChem BioAssay (NCI):
This is part of a sample that, as a whole, favours compounds with a hit. Of some 83,000 tested, about 20% had one in any assay.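 Growth was measured after 48 h exposure to one concentration of compound in 96-well plates. Values under 10 count as active.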 The source made the active and inactive calls.

How the values were obtained:
Test in all cases: NCI-60 one-dose screen, 48 h (100 = growth as untreated, 0 = no growth, -100 = all killed)
Settings in all cases: 10 µM unless noted
DU-145 prostate = test system: DU-145 prostate
K-562 leukemia = test system: K-562 leukemia
MALME-3M melanoma = test system: MALME-3M melanoma
MDA-MB-231 breast = test system: MDA-MB-231 breast
RXF 393 renal = test system: RXF 393 renal
SF-268 CNS = test system: SF-268 CNS
SF-295 CNS = test system: SF-295 CNS
SF-539 CNS = test system: SF-539 CNS
UACC-257 melanoma = test system: UACC-257 melanoma
M14 melanoma = test system: M14 melanoma

Measured: growth

Cc1nc(-c2ccc(Cl)cc2)ccc1NC(=O)Nc1cccc(C(F)(F)F)c1
inactive: DU-145 prostate 97.6% | K-562 leukemia 80.6% | MALME-3M melanoma 126% | MDA-MB-231 breast 115% | RXF 393 renal 104% | SF-268 CNS 98.4% | SF-295 CNS 98.4% | SF-539 CNS 94.1% | UACC-257 melanoma 98.9% | M14 melanoma 101%

COc1ccc(/C(=C/c2cc(OC)c(OC)c(OC)c2)[N+](=O)[O-])cc1
inactive: DU-145 prostate 16.3% | SF-268 CNS 17.6% | SF-295 CNS 103% | UACC-257 melanoma 31.8%
active: K-562 leukemia 3.58% | MALME-3M melanoma -10.8% | MDA-MB-231 breast 9.98% | RXF 393 renal -85.1% | SF-539 CNS -11.3% | M14 melanoma 2.06%

O=C1OC(N(Cc2ccc(Cl)cc2)c2ccccc2)c2ccccc21 (stereo not given)
inactive: DU-145 prostate 109% | K-562 leukemia 87% | MALME-3M melanoma 104% | MDA-MB-231 breast 84.8% | RXF 393 renal 125% | SF-268 CNS 105% | SF-295 CNS 104% | SF-539 CNS 99.7% | UACC-257 melanoma 105% | M14 melanoma 104%

COc1cc(C(=O)N2CCN(C(=O)c3cc(OC)c(OCc4ccccc4)cc3N)CC2)c(N)cc1OCc1ccccc1
inactive: DU-145 prostate 111% | MALME-3M melanoma 91.1% | MDA-MB-231 breast 94.7% | RXF 393 renal 98.6% | SF-268 CNS 108% | SF-295 CNS 102% | SF-539 CNS 104% | UACC-257 melanoma 98.5% | M14 melanoma 111%
active: K-562 leukemia 7.24%

CC(=O)Oc1ccc(C(OC(C)=O)OC(C)=O)cc1
inactive: DU-145 prostate 103% | K-562 leukemia 89.6% | MALME-3M melanoma 105% | MDA-MB-231 breast 114% | RXF 393 renal 115% | SF-268 CNS 93.3% | SF-295 CNS 99.1% | SF-539 CNS 99.7% | UACC-257 melanoma 107% | M14 melanoma 99.3%

Cc1cc(O[C@@H]2O[C@@H](C)[C@H](O)[C@@H](O)[C@H]2O)c2c3c(c(O[C@@H]4O[C@@H](C)[C@H](O)[C@@H](O)[C@H]4O)cc2c1)C(=O)c1c(O)cccc1C3=O
inactive: DU-145 prostate 98% | K-562 leukemia 79.6% | MALME-3M melanoma 107% | MDA-MB-231 breast 86.3% | RXF 393 renal 29.6% | SF-268 CNS 56.3% | SF-295 CNS 79% | SF-539 CNS 92.5% | UACC-257 melanoma 87.2% | M14 melanoma 82.6%

CSc1ccc(C(=O)C[n+]2cccc(C)c2)cc1
inactive: DU-145 prostate 109% | K-562 leukemia 102% | MALME-3M melanoma 96.6% | MDA-MB-231 breast 107% | RXF 393 renal 107% | SF-268 CNS 99.4% | SF-295 CNS 98.4% | SF-539 CNS 99.7% | UACC-257 melanoma 98.2% | M14 melanoma 103%

COc1ccc(-c2nn(-c3cccc(Cl)c3)cc2-c2cc(-c3ccc(Br)cc3)[nH]c(=O)c2C#N)cc1
inactive: DU-145 prostate 56.5% | K-562 leukemia 81.8% | MALME-3M melanoma 69.1% | MDA-MB-231 breast 60.8% | RXF 393 renal 75.3% | SF-268 CNS 89.1% | SF-295 CNS 99.1% | SF-539 CNS 81% | UACC-257 melanoma 93.4% | M14 melanoma 81.4%

O=C1c2ccccc2OC=C(c2ccccc2)N1CCCCN1CCCCC1
inactive: DU-145 prostate 48.6% | K-562 leukemia 15.6% | MALME-3M melanoma 67.8% | MDA-MB-231 breast 73.8% | RXF 393 renal 95.7% | SF-268 CNS 55.5% | SF-295 CNS 79.3% | SF-539 CNS 95.7% | UACC-257 melanoma 66.7% | M14 melanoma 68%

CCN(CC)CCN1C(=O)c2c(c3c4ccccc4[nH]c3c3[nH]c4ccccc4c23)C1=O
inactive: DU-145 prostate 105% | K-562 leukemia 17.8% | MALME-3M melanoma 86.1% | MDA-MB-231 breast 83.8% | RXF 393 renal 83.6% | SF-268 CNS 87.3% | SF-295 CNS 84.7% | SF-539 CNS 88.8% | UACC-257 melanoma 105% | M14 melanoma 79.5%

COc1cccc(/C=N/C(=S)NC2(C)C3CCC(C3)C2(C)C)c1O (stereo not given)
inactive: DU-145 prostate 105% | K-562 leukemia 79.4% | MALME-3M melanoma 89.8% | MDA-MB-231 breast 96.2% | RXF 393 renal 99% | SF-268 CNS 94.7% | SF-295 CNS 86.1% | SF-539 CNS 95.3% | UACC-257 melanoma 87% | M14 melanoma 64.8%

COc1ccc2c(c1)O/C(=C/c1ccc(OCC(=O)Nc3ccc(S(N)(=O)=O)cc3)cc1)C2=O
inactive: DU-145 prostate 101% | K-562 leukemia 85.7% | MALME-3M melanoma 111% | MDA-MB-231 breast 94.7% | RXF 393 renal 97.2% | SF-268 CNS 94.8% | SF-295 CNS 106% | SF-539 CNS 97.7% | UACC-257 melanoma 102% | M14 melanoma 102%

C#C[C@@]1(O)[C@@H](CO)O[C@@H](n2cc(C(F)(F)F)c3c(N)ncnc32)[C@@H]1O
inactive: DU-145 prostate 10.2% | MDA-MB-231 breast 14% | SF-268 CNS 11.9% | UACC-257 melanoma 21%
active: K-562 leukemia 5.44% | MALME-3M melanoma -22% | RXF 393 renal -30.3% | SF-295 CNS 7.42% | SF-539 CNS -25.3% | M14 melanoma 9.25%

C=C1c2c(Cl)ccc(O)c2C(O)=C2C(=O)[C@]3(O)C(O)=C(C(N)=O)C(=O)[C@@H](N(C)C)[C@@H]3[C@@H](O)[C@H]12
active: K-562 leukemia 3.66% | MALME-3M melanoma -15% | SF-295 CNS -4.14% | SF-539 CNS 5.14% | UACC-257 melanoma -4.26% | M14 melanoma 9.22%
inactive: DU-145 prostate 21.9% | MDA-MB-231 breast 11% | RXF 393 renal 12.4% | SF-268 CNS 11.8%

CCn1c(C)nc([N+](=O)[O-])c1Sc1nc(N)nc2nc[nH]c12
inactive: DU-145 prostate 24.4% | K-562 leukemia 17.3% | MALME-3M melanoma 53.2% | MDA-MB-231 breast 42.3% | RXF 393 renal 36% | SF-268 CNS 31.3% | SF-295 CNS 23.8% | SF-539 CNS 26.7% | UACC-257 melanoma 39.7%
active: M14 melanoma 8.02%

CC(Cl)(CCl)CS(=O)(=O)c1ccc(Cl)cc1 (stereo not given)
inactive: DU-145 prostate 108% | K-562 leukemia 105% | MALME-3M melanoma 114% | MDA-MB-231 breast 96.5% | RXF 393 renal 93.1% | SF-268 CNS 101% | SF-295 CNS 100% | SF-539 CNS 107% | UACC-257 melanoma 86.7% | M14 melanoma 104%

Nc1nc(-c2cc3c(cc2Cl)NC(=O)/C3=C/c2ccccc2)cs1
active: K-562 leukemia 3.89%
inactive: DU-145 prostate 51.6% | MALME-3M melanoma 97.1% | MDA-MB-231 breast 37.3% | RXF 393 renal 63.3% | SF-268 CNS 52.1% | SF-295 CNS 70% | SF-539 CNS 81.5% | UACC-257 melanoma 80.1% | M14 melanoma 60.6%

N#CC(C#N)=C(C#N)c1c[nH]c2ccccc12
inactive: DU-145 prostate 88% | K-562 leukemia 91.3% | MALME-3M melanoma 86.1% | MDA-MB-231 breast 84.8% | RXF 393 renal 88.2% | SF-268 CNS 90.7% | SF-295 CNS 103% | SF-539 CNS 80.4% | UACC-257 melanoma 85.2% | M14 melanoma 79.7%

c1ccc(-c2nc3sc(C(c4ccccc4)c4ccccc4)nn3c2-c2ccccc2)cc1
inactive: DU-145 prostate 99.9% | K-562 leukemia 106% | MALME-3M melanoma 86.4% | MDA-MB-231 breast 97.8% | RXF 393 renal 109% | SF-268 CNS 92.6% | SF-295 CNS 98.6% | SF-539 CNS 98% | UACC-257 melanoma 92.2% | M14 melanoma 92%

NC(N)=N/N=C/c1ccc([N+](=O)[O-])cc1
inactive: DU-145 prostate 125% | K-562 leukemia 117% | MALME-3M melanoma 103% | MDA-MB-231 breast 101% | RXF 393 renal 102% | SF-268 CNS 103% | SF-295 CNS 91.3% | SF-539 CNS 105% | UACC-257 melanoma 102% | M14 melanoma 105%

O=C(Nc1ccc(-n2cc(-c3ccncc3)c(-c3ccc(O)c(Cl)c3)n2)cc1)Nc1cccc(Cl)c1Cl
inactive: DU-145 prostate 66.4% | K-562 leukemia 39.6% | MALME-3M melanoma 67.4% | MDA-MB-231 breast 27% | SF-268 CNS 82% | SF-295 CNS 37.6% | SF-539 CNS 18.5% | UACC-257 melanoma 90.7% | M14 melanoma 46.9%
active: RXF 393 renal -8.38%

CC(=O)N1N=C2N(Cc3ccccc3)C(=O)c3c(sc4c3CCCC4)N2C1c1cn(-c2ccccc2)nc1-c1ccc(Cl)cc1 (stereo not given)
inactive: DU-145 prostate 112% | K-562 leukemia 93.4% | MALME-3M melanoma 99.9% | MDA-MB-231 breast 99.1% | RXF 393 renal 101% | SF-268 CNS 100% | SF-295 CNS 109% | SF-539 CNS 92.6% | UACC-257 melanoma 113% | M14 melanoma 100%

O=C1C(Cl)=C(Nc2cccc3cc4ccccc4nc23)C(=O)c2ccccc21
inactive: DU-145 prostate 44% | K-562 leukemia 27.9% | MALME-3M melanoma 48.9% | MDA-MB-231 breast 44% | RXF 393 renal 65.2% | SF-268 CNS 45% | SF-295 CNS 53.8% | SF-539 CNS 40.7% | UACC-257 melanoma 45.6% | M14 melanoma 56.4%

O=C(NCCNc1nccc(-c2c(-c3cccc(O)c3)nc3sccn23)n1)c1cc(N2CCOCC2)cc(C(F)(F)F)c1
inactive: DU-145 prostate 110% | K-562 leukemia 70.7% | MDA-MB-231 breast 74.1% | RXF 393 renal 77.8% | SF-268 CNS 102% | SF-295 CNS 84.4% | SF-539 CNS 101% | UACC-257 melanoma 16.7% | M14 melanoma 22.4%
active: MALME-3M melanoma 3.04%

CC(C)NCC(O)COc1ccc(CC(N)=O)cc1 (stereo not given)
inactive: DU-145 prostate 109% | K-562 leukemia 96.6% | MALME-3M melanoma 98.4% | MDA-MB-231 breast 103% | RXF 393 renal 111% | SF-268 CNS 112% | SF-295 CNS 95.8% | SF-539 CNS 109% | UACC-257 melanoma 104% | M14 melanoma 98.3%

OCCOCC(F)(F)F
inactive: DU-145 prostate 109% | K-562 leukemia 97.2% | MALME-3M melanoma 99.6% | MDA-MB-231 breast 124% | RXF 393 renal 113% | SF-268 CNS 102% | SF-295 CNS 103% | SF-539 CNS 96.7% | UACC-257 melanoma 118% | M14 melanoma 112%

CCOc1ccc(-n2c(-c3cc(OC)c(OC)c(OC)c3)nnc2-c2ccc(OC)cc2N)cc1
inactive: DU-145 prostate 57.6% | K-562 leukemia 70.3% | MALME-3M melanoma 79.7% | MDA-MB-231 breast 82.7% | RXF 393 renal 51.9% | SF-268 CNS 86.9% | SF-295 CNS 84.8% | SF-539 CNS 77.6% | UACC-257 melanoma 57.2% | M14 melanoma 68.1%
